Data taken from PubChem BioAssay (EPA / NIEHS).
Activity calls are given as the source filed them. Rule for the calls: active = hit-call score of the fitted dose curve at least 0.9, where 1 is the maximum; inactive = score below 0.9.

Legend:
[1] = ATG_ISRE_CIS: Attagene CIS-FACTORIAL HepG2 Assay for human Interferon Regulatory Factor 1 (IRF1) binding to an Interferon-Stimulated Response Element (ISRE) (AID 2282948); settings: HepG2 ISRE cis-reporter (Attagene), mRNA transcription readout; actives raise or lower the signal
Outline: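 Read-out: fluorescent RT-PCR products resolved by capillary electrophoresis, reporting endogenous transcription factor activity via ISRE-driven reporter mRNA in transfected HepG2 cells dosed for 24 h; gain or loss fitted relative to DMSO.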

[2] = ATG_M_32_CIS: Attagene CIS-FACTORIAL HepG2 Assay for M32 Transcription Factor (Internal Marker) (AID 2282949); settings: HepG2 Attagene cis-factorial M32 reporter, mRNA; actives raise or lower the signal;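 note: background control marker of the multiplexed CIS panel rather than a real target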
Outline: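 Using DMSO as baseline, bidirectional curve fits were applied to reporter mRNA signals. These came from transiently transfected HepG2 cells exposed for 24 h, with RNA analysed by RT-PCR, FAM primer extension, HpaI digestion and CE.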

[3] = target: Hypoxia-inducible factor 1-alpha (Homo sapiens) (UniProt Q16665); experiment: ATG_HIF1a_CIS: Attagene CIS-FACTORIAL HepG2 Assay for human Hypoxia Inducible Factor 1 (HIF1A) (AID 2282951); settings: HepG2 Attagene cis-factorial HIF1a reporter transcription; actives raise or lower the signal
Sequence of Hypoxia-inducible factor 1-alpha (Homo sapiens) (Q16665 whole entry, looked up, the tested form may be a part): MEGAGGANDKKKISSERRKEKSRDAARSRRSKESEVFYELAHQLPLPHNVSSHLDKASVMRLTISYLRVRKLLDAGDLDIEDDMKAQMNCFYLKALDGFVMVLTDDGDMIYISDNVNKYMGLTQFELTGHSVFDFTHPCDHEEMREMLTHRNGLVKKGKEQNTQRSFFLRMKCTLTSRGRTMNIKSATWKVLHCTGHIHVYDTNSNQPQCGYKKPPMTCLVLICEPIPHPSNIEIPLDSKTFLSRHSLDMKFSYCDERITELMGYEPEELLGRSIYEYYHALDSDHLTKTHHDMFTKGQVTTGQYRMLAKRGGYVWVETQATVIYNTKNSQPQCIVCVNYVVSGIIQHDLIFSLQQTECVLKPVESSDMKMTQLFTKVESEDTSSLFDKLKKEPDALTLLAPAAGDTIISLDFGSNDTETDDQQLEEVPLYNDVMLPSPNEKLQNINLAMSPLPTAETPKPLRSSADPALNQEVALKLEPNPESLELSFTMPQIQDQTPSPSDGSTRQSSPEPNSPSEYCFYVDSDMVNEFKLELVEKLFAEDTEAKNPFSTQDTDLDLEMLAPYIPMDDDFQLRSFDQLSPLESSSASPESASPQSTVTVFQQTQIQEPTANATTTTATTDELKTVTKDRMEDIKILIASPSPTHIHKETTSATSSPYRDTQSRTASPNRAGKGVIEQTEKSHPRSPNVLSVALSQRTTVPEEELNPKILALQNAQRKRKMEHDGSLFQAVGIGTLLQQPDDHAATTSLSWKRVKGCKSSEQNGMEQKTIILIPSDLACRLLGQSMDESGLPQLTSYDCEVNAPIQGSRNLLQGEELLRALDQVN
Outline: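 Transient MRTU transfection of human HepG2 liver cells, 24 h compound treatment, then total RNA isolation, oligo(dT) reverse transcription, PCR amplification, fluorescent labelling and capillary electrophoresis of reporter fragments. Gain or loss relative to DMSO.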

[4] = target: Hepatocyte nuclear factor 6 (Homo sapiens) (UniProt Q9UBC0); experiment: ATG_HNF6_CIS: Attagene CIS-FACTORIAL HepG2 Assay for human Hepatocyte Nuclear Factor 6 (HNF6) (AID 2282952); settings: HepG2 Attagene cis-factorial HNF6 reporter transcription; actives raise or lower the signal
Sequence of Hepatocyte nuclear factor 6 (Homo sapiens) (Q9UBC0 whole entry, looked up, the tested form may be a part): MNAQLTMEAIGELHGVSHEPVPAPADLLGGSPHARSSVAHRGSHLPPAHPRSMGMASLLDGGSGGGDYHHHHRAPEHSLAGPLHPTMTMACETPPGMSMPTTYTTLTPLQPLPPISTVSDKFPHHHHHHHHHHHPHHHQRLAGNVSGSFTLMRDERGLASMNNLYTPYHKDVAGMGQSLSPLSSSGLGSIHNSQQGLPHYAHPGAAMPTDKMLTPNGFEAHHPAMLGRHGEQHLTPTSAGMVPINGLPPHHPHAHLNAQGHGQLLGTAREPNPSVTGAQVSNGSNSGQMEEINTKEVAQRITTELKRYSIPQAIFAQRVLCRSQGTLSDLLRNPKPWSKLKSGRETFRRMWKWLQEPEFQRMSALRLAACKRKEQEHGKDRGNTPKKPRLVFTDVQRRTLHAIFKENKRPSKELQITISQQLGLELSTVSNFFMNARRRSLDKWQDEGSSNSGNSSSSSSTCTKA
Outline: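 Twenty-four-hour chemical treatment of reporter-transfected HepG2 cells precedes RNA isolation, DNase-treated reverse transcription and PCR of reporter sequences. Labelled fragments are sized by capillary electrophoresis and fitted bidirectionally versus DMSO.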

[5] = target: Heat shock factor protein 1 (Homo sapiens) (UniProt Q00613); experiment: ATG_HSE_CIS: Attagene CIS-FACTORIAL HepG2 Assay for human Heat Shock Transcription Factor 1 (HSE) (AID 2282953); settings: HepG2 HSE cis-reporter, Attagene RNA transcription; actives raise or lower the signal
Sequence of Heat shock factor protein 1 (Homo sapiens) (Q00613 whole entry, looked up): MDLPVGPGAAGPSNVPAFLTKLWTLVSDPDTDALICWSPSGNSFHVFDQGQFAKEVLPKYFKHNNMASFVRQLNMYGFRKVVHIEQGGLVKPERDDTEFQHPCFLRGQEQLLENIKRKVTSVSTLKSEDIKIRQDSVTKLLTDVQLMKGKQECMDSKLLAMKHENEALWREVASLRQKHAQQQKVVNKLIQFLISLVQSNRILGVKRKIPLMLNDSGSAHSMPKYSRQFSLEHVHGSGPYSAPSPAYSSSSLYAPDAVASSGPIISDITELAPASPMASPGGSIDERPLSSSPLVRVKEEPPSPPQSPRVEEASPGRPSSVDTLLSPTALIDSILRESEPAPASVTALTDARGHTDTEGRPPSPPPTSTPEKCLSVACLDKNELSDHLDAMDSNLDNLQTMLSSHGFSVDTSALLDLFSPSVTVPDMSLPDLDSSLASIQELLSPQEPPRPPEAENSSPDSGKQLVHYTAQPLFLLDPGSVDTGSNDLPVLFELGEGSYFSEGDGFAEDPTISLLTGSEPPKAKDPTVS
Outline: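 Endogenous transcription factor activity in transiently transfected HepG2, read as reporter mRNA by RT-PCR with fluorescent capillary electrophoresis after 24 h. Gain or loss of signal fitted versus DMSO baseline.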

[6] = ATG_MRE_CIS: Attagene CIS-FACTORIAL HepG2 Assay for human Metal Responsive Element (MRE) (AID 2282954); settings: HepG2 MRE cis-reporter transcription, Attagene multiplex; actives raise or lower the signal
Outline: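 RT-PCR/capillary electrophoresis readout of reporter mRNA, 24 h post-dosing, in HepG2 cells transfected with multiplexed cis-regulated reporter constructs. Gain or loss of signal fitted bidirectionally against DMSO baseline.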

[7] = ATG_PBREM_CIS: Attagene CIS-FACTORIAL HepG2 Assay for human Phenobarbital-responsive Enhancer Module (PBREM) (AID 2282955); settings: HepG2 PBREM cis-reporter, Attagene multiplexed transcription; actives raise or lower the signal
Outline: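 Endogenous transcription factors in human liver HepG2 cells drive a PBREM cis-element reporter, whose transcript level after 24 h treatment is quantified by RT-PCR with capillary electrophoresis; activity fitted in both directions against DMSO.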

[8] = target: Paired box protein Pax-6 (Homo sapiens) (UniProt P26367); experiment: ATG_Pax6_CIS: Attagene CIS-FACTORIAL HepG2 Assay for human Paired Box 6 (PAX6) (AID 2282956); settings: HepG2 CIS-FACTORIAL PAX6 reporter transcription, RNA readout; actives raise or lower the signal
Sequence of Paired box protein Pax-6 (Homo sapiens) (P26367 whole entry, looked up): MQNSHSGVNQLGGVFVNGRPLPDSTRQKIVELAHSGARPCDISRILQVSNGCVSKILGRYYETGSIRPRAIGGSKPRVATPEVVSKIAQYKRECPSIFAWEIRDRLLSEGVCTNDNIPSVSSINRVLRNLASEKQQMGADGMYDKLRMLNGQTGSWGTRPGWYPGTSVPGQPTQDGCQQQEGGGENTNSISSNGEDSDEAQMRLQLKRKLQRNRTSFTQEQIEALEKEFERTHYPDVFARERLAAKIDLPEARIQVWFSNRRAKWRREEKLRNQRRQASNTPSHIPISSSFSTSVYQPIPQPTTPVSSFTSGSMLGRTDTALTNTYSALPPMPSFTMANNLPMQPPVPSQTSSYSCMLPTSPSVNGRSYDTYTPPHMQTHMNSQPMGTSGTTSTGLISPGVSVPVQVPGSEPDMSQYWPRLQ
Outline: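 Readout: reporter transcript fluorescence after RT-PCR and capillary electrophoresis. Cells: HepG2, transiently transfected with cis-regulated MRTUs. Exposure 24 h. Gain or loss of signal fitted bidirectionally relative to DMSO.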

[9] = ATG_PXRE_CIS: Attagene CIS-FACTORIAL HepG2 Assay for human Pregnane X Receptor Element (PXRE) (AID 2282957); settings: HepG2 Attagene CIS-FACTORIAL PXRE reporter, mRNA; actives raise or lower the signal
Outline: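 Bidirectional activity, baselined to DMSO, derived from reporter mRNA fluorescence (RT-PCR plus capillary electrophoresis) in HepG2 cells bearing cis-promoter reporter units, 24 h exposure.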

[10] = ATG_PPRE_CIS: Attagene CIS-FACTORIAL HepG2 Assay for human Peroxisome Proliferator-activated Response Element (PPRE) (AID 2282958); settings: HepG2 PPRE cis-element reporter, Attagene transcription factor profiling; actives raise or lower the signal
Outline: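 HepG2, transient MRTU transfection (cis promoter elements, endogenous TFs). 24 h dosing. RNA → oligo(dT) RT → PCR → 6-FAM primer extension → HpaI digest → CE. Bidirectional fit vs DMSO.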

[11] = ATG_RORE_CIS: Attagene CIS-FACTORIAL HepG2 Assay for human RAR-related Orphan Receptor Element (RORE) (AID 2282959); settings: HepG2 Attagene cis-factorial RORE reporter, mRNA; actives raise or lower the signal
Outline: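 Transient MRTU transfection of human HepG2 liver cells (FuGene 6); 24 h compound exposure; TriZol RNA, oligo(dT) RT, PCR, FAM labeling, HpaI cut, CE fragment analysis. DMSO = negative control/baseline.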

[12] = ATG_Sox_CIS: Attagene CIS-FACTORIAL HepG2 Assay for human SRY-box transcription factor (SOX) (AID 2282960); settings: HepG2 Attagene cis-factorial SOX reporter, mRNA; actives raise or lower the signal
Outline: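 Endogenous factor activity in human liver HepG2 cells carrying transfected cis-regulated reporter units. RNA taken 24 h post-dose, reverse-transcribed, PCR-amplified and sized by capillary electrophoresis. Gain or loss of signal fitted relative to DMSO.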

[13] = target: Transcription factor Sp1 (Homo sapiens) (UniProt P08047); experiment: ATG_Sp1_CIS: Attagene CIS-FACTORIAL HepG2 Assay for human Specificity Protein 1 (Sp1) (AID 2282961); settings: HepG2 Sp1 cis-reporter transcription, actives raise or lower the signal
Sequence of Transcription factor Sp1 (Homo sapiens) (P08047 whole entry, looked up): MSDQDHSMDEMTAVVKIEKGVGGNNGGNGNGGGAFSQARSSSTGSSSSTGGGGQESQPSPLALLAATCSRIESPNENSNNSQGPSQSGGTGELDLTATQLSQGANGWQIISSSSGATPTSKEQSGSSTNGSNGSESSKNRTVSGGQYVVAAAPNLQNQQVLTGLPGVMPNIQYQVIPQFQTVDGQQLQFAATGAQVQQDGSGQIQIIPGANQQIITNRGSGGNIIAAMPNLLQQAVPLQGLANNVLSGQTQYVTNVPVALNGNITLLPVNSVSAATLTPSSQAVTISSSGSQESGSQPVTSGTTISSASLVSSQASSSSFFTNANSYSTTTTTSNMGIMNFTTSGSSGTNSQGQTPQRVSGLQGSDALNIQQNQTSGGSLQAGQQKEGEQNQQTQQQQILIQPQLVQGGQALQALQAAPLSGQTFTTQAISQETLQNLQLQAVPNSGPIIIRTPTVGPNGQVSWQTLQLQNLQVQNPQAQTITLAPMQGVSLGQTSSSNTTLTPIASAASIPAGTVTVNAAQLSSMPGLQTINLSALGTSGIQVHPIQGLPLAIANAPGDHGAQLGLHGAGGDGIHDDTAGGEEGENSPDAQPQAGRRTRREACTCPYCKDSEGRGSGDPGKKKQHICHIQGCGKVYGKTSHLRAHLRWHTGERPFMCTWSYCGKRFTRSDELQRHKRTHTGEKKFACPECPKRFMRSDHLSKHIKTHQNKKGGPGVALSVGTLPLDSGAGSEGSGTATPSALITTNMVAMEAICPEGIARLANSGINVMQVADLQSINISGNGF
Outline: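 Transient MRTU-transfected HepG2, 24 h compound exposure. Total RNA → oligo(dT) RT → PCR of reporter → 6-FAM primer extension → HpaI digest → CE. Endpoint fitted both directions vs DMSO.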

[14] = ATG_SREBP_CIS: Attagene CIS-FACTORIAL HepG2 Assay for human Sterol Regulatory Element Binding (SREBP) (AID 2282962); settings: HepG2 Attagene cis-factorial SREBP reporter, mRNA; actives raise or lower the signal
Outline: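 Readout: fluorescent reporter-transcript peaks resolved by capillary electrophoresis after RT-PCR. Cells were human HepG2 carrying transfected cis-promoter reporter constructs, dosed for 24 h. Gain or loss of signal was fitted against DMSO controls.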

[15] = target: Signal transducer and activator of transcription 3 (Homo sapiens) (UniProt P40763); experiment: ATG_STAT3_CIS: Attagene CIS-FACTORIAL HepG2 Assay for human Signal Transducer and Activator of Transcription 3 (STAT3) (AID 2282963); settings: HepG2, Attagene cis-factorial STAT3 reporter transcription; actives raise or lower the signal
Sequence of Signal transducer and activator of transcription 3 (Homo sapiens) (P40763 whole entry, looked up, the tested form may be a part): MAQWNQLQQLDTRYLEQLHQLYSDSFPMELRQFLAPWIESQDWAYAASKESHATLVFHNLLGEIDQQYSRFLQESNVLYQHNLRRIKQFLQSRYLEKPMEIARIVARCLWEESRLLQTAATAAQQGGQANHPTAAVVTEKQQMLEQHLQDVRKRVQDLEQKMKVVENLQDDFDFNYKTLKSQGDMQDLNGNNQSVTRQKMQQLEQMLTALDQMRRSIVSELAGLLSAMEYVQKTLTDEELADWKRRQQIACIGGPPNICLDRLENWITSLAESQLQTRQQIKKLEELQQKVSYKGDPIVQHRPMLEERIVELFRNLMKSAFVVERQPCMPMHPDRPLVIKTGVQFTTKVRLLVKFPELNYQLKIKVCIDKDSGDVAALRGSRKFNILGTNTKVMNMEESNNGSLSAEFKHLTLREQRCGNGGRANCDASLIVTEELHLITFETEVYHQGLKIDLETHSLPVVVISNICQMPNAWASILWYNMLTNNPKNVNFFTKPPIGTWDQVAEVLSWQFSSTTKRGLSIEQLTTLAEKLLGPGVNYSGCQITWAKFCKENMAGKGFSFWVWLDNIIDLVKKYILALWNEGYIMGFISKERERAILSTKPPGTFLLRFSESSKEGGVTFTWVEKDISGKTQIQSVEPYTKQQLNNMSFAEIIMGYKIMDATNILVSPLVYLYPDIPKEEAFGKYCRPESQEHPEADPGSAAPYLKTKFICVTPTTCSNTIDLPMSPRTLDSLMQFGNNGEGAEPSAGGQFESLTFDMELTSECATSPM
Outline: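 Readout: fluorescent reporter mRNA fragments resolved by capillary electrophoresis. Setup: HepG2 transfected with MRTUs reporting endogenous transcription-factor activity, dosed 24 h. Gain or loss of signal fitted bidirectionally against DMSO control.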

[16] = ATG_TA_CIS: Attagene CIS-FACTORIAL HepG2 Assay for human TA Basal Promoter (AID 2282964); settings: HepG2 Attagene CIS-factorial TA basal promoter reporter; actives raise or lower the signal
Outline: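 Background-control readout: TA basal promoter reporter mRNA, fitted in both directions relative to DMSO. Measured by RT-PCR and capillary electrophoresis 24 hours after treating HepG2 human liver cells transiently carrying multiplexed cis-regulated reporter constructs.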

[17] = ATG_TCF_b_cat_CIS: Attagene CIS-FACTORIAL HepG2 Assay for human T-Cell-Factor with beta-catenin (TCF/b-cat) (AID 2282965); settings: HepG2 TCF/beta-catenin cis-reporter transcription, actives raise or lower the signal
Outline: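 HepG2, transient MRTU transfection, cis-element-driven reporters (endogenous TFs). 24 h compound exposure. Readout: reporter mRNA by RT-PCR + 6-FAM primer extension, HpaI digest, capillary electrophoresis. Gain/loss fit vs DMSO baseline.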

[18] = ATG_TAL_CIS: Attagene CIS-FACTORIAL HepG2 Assay for human TAL Basal Promoter (AID 2282966); settings: HepG2 Attagene cis-factorial TAL promoter reporter; actives raise or lower the signal;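 note: background control endpoint measuring basal TAL promoter reporter mRNA not a specific factor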
Outline: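 Human hepatoma HepG2 cells, transfected with promoter-regulated reporter units, were treated 24 h. Reporter transcript levels, measured through RT-PCR and capillary electrophoresis, were fitted for gain or loss relative to DMSO.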

[19] = ATG_M_06_CIS: Attagene CIS-FACTORIAL HepG2 Assay for M06 Transcription Factor (Internal Marker) (AID 2282950); settings: HepG2 Attagene CIS-FACTORIAL M06 internal marker reporter; actives raise or lower the signal
Outline: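 Serves as a background control readout. Transfected HepG2 exposed to compounds for 24 h, then reporter transcripts quantified by fluorescent RT-PCR and capillary electrophoresis. Both directions fitted against DMSO baseline.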

Measured: AC50

c1ccc2c(c1)-c1cccc3cccc-2c13
inactive: [1] | [3] | [4] | [5] | [6] | [7] | [8] | [10] | [11] | [12] | [13] | [14] | [15] | [16] | [17] | [18]
active: [2] 0.00928 µM | [9] 26 µM

CCN(CC)CCO
inactive: [1] | [2] | [3] | [4] | [5] | [6] | [7] | [8] | [9] | [10] | [11] | [12] | [13] | [14] | [15] | [16] | [17] | [18]

CC(C)N(Cc1ccccc1)C(=O)C(C)(C)C
inactive: [1] | [2] | [3] | [4] | [5] | [6] | [7] | [8] | [10] | [11] | [12] | [13] | [14] | [15] | [17] | [18]
active: [9] 1.24 µM

N#CC(Br)(Br)C(N)=O
inactive: [1] | [2] | [3] | [4] | [5] | [6] | [8] | [10] | [11] | [12] | [13] | [15] | [16] | [18]
active: [9] 100 µM | [14] 169 µM | [17] 165 µM

COC(=O)Nc1nc2ccccc2[nH]1
inactive: [1] | [2] | [3] | [4] | [5] | [6] | [7] | [8] | [9] | [10] | [11] | [12] | [13] | [14] | [15] | [16] | [17] | [18]

Clc1ccccc1Cl
inactive: [1] | [2] | [3] | [4] | [5] | [6] | [7] | [8] | [9] | [10] | [11] | [12] | [13] | [14] | [15] | [16] | [17] | [18]

CC(O)CCO (configuration not stated)
active: [9] 27 µM
inactive: [1] | [2] | [3] | [4] | [5] | [6] | [7] | [8] | [10] | [11] | [12] | [13] | [14] | [15] | [17] | [18]

c1ccc(N=Nc2ccccc2)cc1
inactive: [1] | [2] | [3] | [4] | [5] | [6] | [7] | [8] | [9] | [11] | [12] | [13] | [14] | [15] | [16] | [17] | [18]

Clc1ccc(C(c2ccc(Cl)cc2)C(Cl)(Cl)Cl)cc1
inactive: [2] | [3] | [4] | [5] | [8] | [10] | [11] | [12] | [14] | [15] | [16] | [17] | [18]
active: [1] 62.2 µM | [6] 100 µM | [9] 4.13 µM | [13] 100 µM

O=C1CCCO1
inactive: [1] | [2] | [3] | [4] | [5] | [6] | [7] | [8] | [9] | [10] | [11] | [12] | [13] | [14] | [15] | [16] | [17] | [18]

O=P(OCCCl)(OCCCl)OCCCl
active: [9] 43.6 µM
inactive: [1] | [2] | [3] | [4] | [5] | [6] | [7] | [8] | [10] | [11] | [12] | [13] | [14] | [15] | [16] | [17] | [18]

Clc1ccc(C(c2ccc(Cl)cc2)C(Cl)Cl)cc1
inactive: [2] | [3] | [4] | [10] | [11] | [12] | [15] | [16] | [17] | [18]
active: [1] 49.4 µM | [5] 51.7 µM | [6] 50.6 µM | [7] 56.8 µM | [8] 62.7 µM | [9] 8.73 µM | [13] 59.8 µM | [14] 56.4 µM

O=C(O)C1C2CCC(O2)C1C(=O)O (configuration not stated)
inactive: [19] | [4] | [5] | [12] | [14] | [15] | [17] | [18]
active: [1] 61.9 µM | [2] 159 µM | [6] 149 µM | [7] 160 µM | [8] 123 µM | [9] 68.6 µM | [11] 100 µM | [13] 100 µM
